# Measurements as given in the supplement of paper PMC7695840.
# Structures can show the parent of a compound that is named as a salt.
# Test system: Staphylococcus aureus MW2 (mecA+)
# Experiment: normalized DsRed fluorescence (growth of mecA+ strain) (fraction of control range); higher = more growth of mecA+ strain
# Conditions: compound concentration: 150 uM; cefoxitin: subinhibitory; fluorescent label: DsRed
# Method in brief: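 Two pre-induced S. aureus MW2 strains, one with the gene labeled by DsRed and one lacking it labeled by GFP, were mixed 1:1 in LB with a subinhibitory antibiotic dose set daily. The mix went at 5 µL/well onto 150 μM compound (1.5% DMSO) in 1536-well plates, single replicate, and grew unshaken 20 h at 37 °C, 90% humidity. DsRed (540/590) and GFP (485/520) values were scaled per plate between single-strain control medians, and plates with high untreated ratios or rows with DsRed/GFP >10 were left out.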
row,Compound,normalized DsRed fluorescence
1,CCC1(c2cccc(O)c2)CCCCN(C)C1 (stereo not drawn) [Meptazinol HCl],0.815
2,NCC(CC(=O)O)c1ccc(Cl)cc1 (stereo not drawn),0.941
3,Nc1ccncc1,0.715
4,CCC(=O)O[C@H]1CC[C@H]2[C@@H]3CCC4=CC(=O)CC[C@]4(C)[C@H]3CC[C@]12C,0.364
5,NCC1(CC(=O)O)CCCCC1,0.674
6,CCCC(C)C1(CC)C(=O)NC(=S)NC1=O (stereo not drawn),0.518
7,c1ccc2c(c1)Nc1ccccc1S2,0.671
8,NC(=O)CN1CCCC1=O,0.628
9,C[N+]12CCC(CC1)C(OC(=O)C(O)(c1ccccc1)c1ccccc1)C2 (stereo not drawn),0.579
10,CCC(COC(=O)c1cc(OC)c(OC)c(OC)c1)(c1ccccc1)N(C)C (stereo not drawn) [Trimebutine],0.646
11,C[C@]12CC[C@@H]3c4ccc(OC(=O)N(CCCl)CCCl)cc4CC[C@H]3[C@@H]1CC[C@@H]2O,0.515
12,C=C/C=C\CC1=C(C)[C@@H](OC(=O)[C@@H]2[C@@H](/C=C(\C)C(=O)OC)C2(C)C)CC1=O.C=C/C=C\CC1=C(C)[C@@H](OC(=O)[C@@H]2[C@@H](C=C(C)C)C2(C)C)CC1=O,0.442
13,C[C@]12CC[C@H]3[C@@H](CCC4=CC(=O)CC[C@@]43C)[C@@H]1CC[C@@H]2O,0.506
14,CN1C[C@H](C(=O)N[C@]2(C)O[C@@]3(O)[C@@H]4CCCN4C(=O)[C@H](Cc4ccccc4)N3C2=O)C=C2c3cccc4[nH]cc(c34)C[C@H]21,1.11
15,C[C@@H]1[C@H](O)[C@@H](C)/C=C/C=C/CC/C=C/C=C/C=C/C=C/[C@H](O[C@H]2O[C@@H](C)[C@H](O)[C@@H](N)[C@H]2O)C[C@@H]2O[C@](O)(C[C@@H](O)[C@H](O)CC[C@@H](O)C[C@@H](O)C[C@@H](O)CC(=O)O[C@H]1C)C[C@H](O)[C@H]2C(=O)O [Nystatin (Fungicidin)],0.585
16,CO[C@]12C[C@@H](COC(=O)c3cncc(Br)c3)CN(C)[C@@H]1Cc1cn(C)c3cccc2c13,0.751
17,CC(=O)O[C@H]1C[C@H](O[C@H]2[C@@H](O)C[C@H](O[C@H]3[C@@H](O)C[C@H](O[C@H]4CC[C@@]5(C)[C@H](CC[C@@H]6[C@@H]5C[C@@H](O)[C@]5(C)[C@@H](C7=CC(=O)OC7)CC[C@]65O)C4)O[C@@H]3C)O[C@@H]2C)O[C@H](C)[C@H]1O[C@@H]1O[C@H](CO)[C@@H](O)[C@H](O)[C@H]1O,0.766

row,Compound,normalized DsRed fluorescence
1,CC(Cc1ccc(O)cc1)NCC(O)c1cc(O)cc(O)c1 (stereo not drawn),0.737
2,Cc1c(N)nc(C(CC(N)=O)NCC(N)C(N)=O)nc1C(=O)NC(C(=O)NC(C)C(O)C(C)C(=O)NC(C(=O)NCCc1nc(-c2nc(C(=O)NCCC[S+](C)C)cs2)cs1)C(C)O)C(O[C@@H]1O[C@@H](CO)[C@@H](O)[C@H](O)[C@@H]1O[C@H]1O[C@H](CO)[C@@H](O)[C@H](OC(N)=O)[C@@H]1O)c1cnc[nH]1 (stereo partly drawn),0.862
3,Cc1cccc([C@H](C)c2c[nH]cn2)c1C [Dexmedetomidine],0.702
4,Cc1ccc(-c2nc3ccc(C)cn3c2CC(=O)N(C)C)cc1,0.527
5,COP(=O)(OC)C(O)C(Cl)(Cl)Cl (stereo not drawn),0.658
6,NCCCNCCSP(=O)(O)O,0.76
7,NC(=O)C[S@@+]([O-])C(c1ccccc1)c1ccccc1,1.11
8,CN1C(=O)C(O)N=C(c2ccccc2)c2cc(Cl)ccc21 (stereo not drawn),0.691
9,O=C(O)CCCc1ccc(N(CCCl)CCCl)cc1,1.38
10,CC[C@@H](CO)NC(=O)[C@@H]1C=C2c3cccc4c3c(cn4C)C[C@H]2N(C)C1,0.713
11,CC(C)C[C@H](CN)CC(=O)O,0.571
12,CCCC(C)(COC(N)=O)COC(=O)NC(C)C (stereo not drawn),1.05
13,Oc1ccc2c3c1O[C@H]1[C@@H](O)CC[C@@]4(O)[C@@H](C2)N(CC2CCC2)CC[C@]314,0.715
14,O=C1CC[C@@]2(O)[C@H]3Cc4ccc(O)c5c4[C@@]2(CCN3CC2CC2)[C@H]1O5,0.86
15,O=[N+]([O-])O[C@H]1CO[C@H]2[C@@H]1OC[C@H]2O[N+](=O)[O-],0.65
16,O=[N+]([O-])O[C@@H]1CO[C@H]2[C@@H]1OC[C@@H]2O,1.13
